From PubChem
KCNK3 inh: human KCNK3 channel inhibition, primary screen; B-score at 10 µM; O14649; 340,000 tested, 0.84% active; CHO-KCNK3 thallium flux, FluxOR fluorescence; stronger effect = lower value;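 active = B-score under library mean minus 4 SD, starting fluorescence ratio at most library mean plus 5 SD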;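 note: more negative B-score means stronger inhibition of thallium flux through KCNK3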
Kir21 inh: Kir2.1 (mouse) channel inhibition. P35561. HEK293-Kir2.1, FluxOR thallium flux fluorescence; stronger effect = lower value. B-score at 10 µM. 310,000 tested, 0.85% active. AID 1672;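 active = fluorescence ratio B-score at or below minus 3 SD of library scores, with starting-brightness B-score within 2 SD, cut at about -4.2 in these data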;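 note: channel flux triggered by added potassium and thallium sulfate stimulus; B-score of peak minus minimum fluorescence over baseline after thallium stimulus; more negative B-score means stronger Kir2.1 block with less thallium influx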
Target sequence (P35561 whole entry, looked up): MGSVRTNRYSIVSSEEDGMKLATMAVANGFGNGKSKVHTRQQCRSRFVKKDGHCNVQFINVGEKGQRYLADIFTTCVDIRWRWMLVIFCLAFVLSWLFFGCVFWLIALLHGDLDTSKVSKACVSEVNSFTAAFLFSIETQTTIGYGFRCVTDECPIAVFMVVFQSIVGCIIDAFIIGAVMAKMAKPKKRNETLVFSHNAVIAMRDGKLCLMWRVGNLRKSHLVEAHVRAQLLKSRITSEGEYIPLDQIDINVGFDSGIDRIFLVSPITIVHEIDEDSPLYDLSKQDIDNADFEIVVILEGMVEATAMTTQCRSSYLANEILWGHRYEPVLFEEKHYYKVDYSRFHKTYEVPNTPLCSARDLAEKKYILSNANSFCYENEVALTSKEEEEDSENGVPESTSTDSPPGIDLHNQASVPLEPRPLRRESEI
TMEM16A inh: blocks the mouse calcium-activated chloride channel TMEM16A | HEK293 TMEM16A/YFP iodide influx fluorescence, ionomycin | 310,000 tested, 1.2% active | Q8BHY3 | normalized B-score (activity score, 25-100; higher = stronger inhibition) at 10 µM | AID 588511;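 active = ratio plate-corrected score three or more library SD toward inhibition, starting fluorescence score within five deviations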;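 note: score derived from kinetic fluorescence span divided by baseline fluorescence per well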
ANO1 activ: activators or potentiators of mouse TMEM16A chloride channel. 340,000 tested, 0.3% active. HEK293 TMEM16A/YFP-H148Q/I152L, iodide quench fluorescence; stronger effect = lower value. B-score at 10 µM. Q8BHY3. AID 623877;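 active = fluorescence-ratio B-score plate-corrected deviation score at least 3 library SD below zero, with starting fluorescence score within 5 deviations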;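 note: channel opened by trigger with iodide after compound preincubation; score built on the fluorescence ratio of max minus min over baseline; more negative score means more quench and so TMEM16A activation or potentiation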
KCNK9 inh: inhibitors of human KCNK9 two-pore domain potassium channel | Q9NPC2 | HEK293 KCNK9, FluxOR thallium flux fluorescence; stronger effect = lower value | B-score at 10 µM | 310,000 tested, 1.2% active | AID 488922;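 active = ratio B-score over 3 SD below the library mean, with starting fluorescence within 5 SD of its mean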;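 note: negative B-score means less thallium flux so channel inhibition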
Hits are given with their value; - = inactive; . = not tested or not shown. Hits are enriched below; roughly 3.5% of the tested compounds scored in any of these assays.

SMILES	KCNK3 inh	Kir21 inh	TMEM16A inh	ANO1 activ	KCNK9 inh
Cc1[nH]c2ccc(F)cc2c1CCN(Cc1ccncc1)C(=S)Nc1ccccc1	-	-	-	-	-
Cc1ccc(S(=O)(=O)N2CCC(C(=O)NC3CC(C)(C)NC(C)(C)C3)CC2)cc1C	-	-	-	-	-
COc1cccc(CN(C)S(=O)(=O)c2ccccc2Br)c1	-	.	.	.	.
Cc1cccn2c(=O)c(/C=C(\C#N)C(=O)NCc3ccccc3)c(N3CCC(C(N)=O)CC3)nc12	-	-	-	-	-
Cc1ccc([C@H]2C(C#N)=C(N)Oc3cc(C)oc(=O)c32)o1	-	-	-	-4.62	-
Cc1c2cnn(CC(=O)NCCCN3CC(C)CC(C)C3)c(=O)c2c(C)n1Cc1ccccc1Cl (configuration not stated)	-	-	-	-	-
Cc1cc(Cl)c(OCCOCCN2CCCC(C)C2)c(Br)c1 (configuration not stated)	-	-4.3	-	-	-
O=[N+]([O-])/C=C/c1cn(Cc2ccc(Cl)cc2)c2ccccc12	-	-5.7	-	-	-
COc1ccc(S(=O)(=O)N2CCOCC2)cc1NC(=O)Cc1ccc(Cl)c(Cl)c1	-	-	-	-	-
CCN(CCn1cccn1)C(=O)CCc1nnc(C2(c3ccc(Cl)cc3)CCC2)o1	-	-	-	-	-
CCOC(=O)c1cc(CC)sc1NC(=O)Cc1ccccc1	-	-	-	-	-7.6
CCOC(=O)c1sc(NC(=O)c2c(C)nn(Cc3ccccc3)c2C)cc1C	-11	.	-	-	.
O=C(NCc1ccccc1)c1onc(CSc2ccc(F)cc2)c1C(=O)NCCCN1CCOCC1	-	-	-	-	-
CC(C)(C)n1nnnc1C(c1cccs1)N(Cc1cccnc1)Cc1ccco1 (configuration not stated)	-	-	-	-	-7.2
Cc1cccnc1NC(=S)NC(=O)c1cccs1	-	-	25	-	-
COc1ccc(CN2CCC(=O)N([C@H](CO)c3ccccc3)CC2)cc1	-	-	-	-11.2	-
O=C(Nc1ccc(S(=O)(=O)N2CCOCC2)cc1)c1ccc(S(=O)(=O)N2CCOCC2)cc1	-	-	-	-	-
O=C(Cc1ccc(Cl)cc1)Nc1ncc([N+](=O)[O-])s1	-	-	.	-42	-
Cc1cccc(OCc2n(CC(=O)OC3CC(C)CCC3C(C)C)c3ccccc3[n+]2C)c1 (configuration not stated)	-12.6	-12.8	100	-6.21	-
CC(C)CCN(C(=S)NC(=O)C1CCCCC1)c1c(N)n(Cc2ccccc2)c(=O)[nH]c1=O	-	-	-	-	-
Cc1cc(O)c2c(c1)C(=O)c1cc(O)cc(O)c1C2=O	-	-	100	-	-
CCn1cc(/C=C(\NC(=O)c2ccc(OC)c(OC)c2)C(=O)NCCCN2CCOCC2)c2ccccc21	-	-	.	-43	-
Cc1cccc(S(=O)(=O)Nc2nc3ccccc3nc2Nc2cccc(C(=O)O)c2)c1	-	-	-	-	-
COc1ccc(CCNC(=O)COc2ccc(N(C)S(=O)(=O)c3ccc(Cl)cc3)cc2)cc1	-	-5.9	.	-	-
CCOc1ccc(-n2c(C)cc(/C=C3/C(=N)N4C(=NC3=O)SN=C4S(C)(=O)=O)c2C)cc1	-	-	-	-6.3	-
SMILES	KCNK3 inh	Kir21 inh	TMEM16A inh	ANO1 activ	KCNK9 inh
O=c1ccc2cc(S(=O)(=O)N3CCN(c4ccccc4F)CC3)ccc2o1	-	-	-	-	-
COCCNCc1nc2sc(C)c(-c3ccccc3)c2c(=O)[nH]1	-	-	-	-	-
O=C(Nc1ccc2c(c1)OCO2)N1CCN(Cc2ccco2)CC1	-	-	-	-	-
CN(CCc1ccccc1)C(=O)c1cccc(NC(=O)Cc2cccc([N+](=O)[O-])c2)c1	-	.	.	-	.
N#CC(C#N)=C1C=CC=CN1/C(=C\c1ccco1)C(=O)c1ccccc1	-	.	-	-	.
Cc1ccc(S(=O)(=O)N(C)CC(=O)N/N=C/c2ccc(C)o2)cc1	-	-	-	-	-
O=S(=O)(NCCN1CCN(S(=O)(=O)c2ccccc2F)CC1)c1ccccc1F	-	.	.	-	.
CC(C)(C)NC(=O)CN1CCC(O)(c2ccc3c(c2)OCO3)CC1	-	-	-	-13	-
Cc1ccc(OCC(O)Cn2c(=N)n(Cc3ccccc3)c3ccccc32)cc1 (configuration not stated)	-	-6	-	-	-
CCn1c(Cc2c(C)[nH]c3ccccc23)nnc1SCC(=O)NCc1ccccc1	-	-	-	-	-
Cc1ccc(C)c2c1cc(C)c1nnc(SCC(=O)c3cccs3)n12	-	-7.5	-	-	-
CCCn1c(/C=N/Nc2nc3ccccc3[nH]2)nc2ccccc21	-	.	.	-	.
Oc1ccc(Oc2ccc(Oc3ccc(O)cc3)cc2)cc1	-	-	-	-	-6.9
Cc1cccc(C(=O)NC(=S)Nc2ccccc2C(=O)O)c1	-	-	-	-	-
COc1cccc(CN(C)Cc2cc(=O)oc3cc(O)c(Cl)cc23)c1	-	-	-	-	-
C=CCn1c(COc2cccc3cccnc23)nnc1SCC(=O)O	-	-	-	-10	-
CC(CC(=O)Nc1ncc([N+](=O)[O-])s1)c1ccccc1 (configuration not stated)	-	-	100	-	-
O=c1[nH]c2ccccc2cc1CN(Cc1ccco1)S(=O)(=O)c1ccccc1	-	-	-	-	-
CCn1c(CNc2ccccc2Cl)nnc1SCC(=O)OC1CCCCC1	-	-4.5	-	-	-
OC(c1cc(-c2ccc(Cl)cc2)nc2ccccc12)C1CCCCN1 (configuration not stated)	-	-5.4	-	-	-
COc1ccccc1NC(=O)CN1CCN(c2ccccc2)CC1	-	-	-	-	-
CCOC(=O)C1=C(C)NC(SCc2cc(=O)[nH][nH]2)=C(C#N)C1c1cccs1 (configuration not stated)	-	-	-	-	-
CCCCCn1c(N2CCC(Cc3ccccc3)CC2)nc2c1c(=O)[nH]c(=O)n2C	-	-	100	-	-
O=C(Nc1ccc(-c2nc3ccccc3[nH]2)cc1)c1cccc(N2C(=O)CCC2=O)c1	-	-	-	-	-
CCc1ncc(C)nc1CC	-	.	100	-	.
SMILES	KCNK3 inh	Kir21 inh	TMEM16A inh	ANO1 activ	KCNK9 inh
CNC(=O)c1nnsc1S(=O)(=O)c1ccc(Cl)cc1	-	-8.7	.	-	-
COc1cc(CNCCCCO)ccc1OCc1ccccc1F	-	-	-	-	-
CCN1C(=O)C(CC(=O)Nc2ccc(OC)cc2)N(CCCN2CCN(c3ccc(F)cc3)CC2)C1=S (configuration not stated)	-	-	-	-	-
CCOc1ccc(NC(=O)CN(C)C(=O)c2ccccc2-n2cnnn2)cc1OCC	-	-	-	-	-
O[C@@H](c1cc(C(F)(F)F)nc2c(C(F)(F)F)cccc12)[C@H]1CCCCN1	-	-	-	-	-
CCOC(=O)c1cnn(-c2ncnc3sc4c(c23)CCC4)c1N	-	-	-	-	-
COc1ccc(OC)c(N=c2oc3c(OC)cccc3cc2C(=O)NCc2ccco2)c1	-	-	-	-	-
COc1ccccc1NC(=O)Cc1noc(CSc2cc(C)c3ccccc3n2)n1	-9	-	-	-	-
COCCCNCCCCOc1c(Cl)cc(C)cc1Br	-	-6	-	-	-
Cc1sc(NC(=O)COc2ccccc2)c(C#N)c1-c1ccccc1	-	-	-	-	-
CC(C)(C)c1cc(CCC(=O)NCc2cccnc2)cc(C(C)(C)C)c1O	-	-5.1	-	-	-
